Most compounds without a hit are left out; they make up all but 11% or so of the library.
IMPase cell inh: qHTS Assay for Identifying the Cell-Membrane Permeable IMPase Inhibitors | 120,000 tested, under 10 active | CHO-M1 cells, IP1 accumulation, HTRF TR-FRET ratio | Inositol monophosphatase 1 (Rattus norvegicus), P97697 | inhibition (IP1 accumulation), % at 46.1 µM | AID 901, 2007; active = well fitted curve in the direction sought with a large enough effect in the signal ratio, not every such curve was filed as active; inconclusive = small, poorly fitted or top-dose-only effect, or a change in a side signal; inactive = no such curve, though single readings can be large or run the other way; the % refers to the signal ratio;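 note: cells stimulated with carbachol in lithium chloride buffer; higher means more IMPase inhibition seen as more IP1 and lower FRET ratio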
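The IP-One HTRF competitive assay in carbachol-stimulated CHO-M1 cells quantifies cellular IP1. Compounds spanned up to 46 uM final, and activity is expressed as AC50 from concentration-response fits of the ratio and donor data.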
PNC assembly inh: High Content Assay for Compounds that inhibit the Assembly of the Perinucleolar Compartment; PC3M PTB-GFP, PNC prevalence imaging, 16 h; hits give low values; activity change (PNC), negative = inhibition, % at 10 µM; 140,000 compounds, 3.1% hits; AID 2417, 2010;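 active = readout at or below -70, meaning at least 70% loss of cells showing the perinucleolar compartment, a nuclear body marking cancer cells; inconclusive = readout between -30 and a set limit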
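Read-out is percentage of cells bearing a perinucleolar compartment, from automated 20x imaging of fixed, Hoechst-stained PC3M PTB-GFP cells. Cells were seeded 4 h, then exposed 16 h to compound (23 nl of library stock) in duplicate plates.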
NPSR antag: qHTS Assay for Antagonists of the Neuropeptide S Receptor: cAMP Signal Transduction; 220,000 compounds, 1% hits; CHO-NPSR cells, cAMP TR-FRET, antagonist mode; Q6W5P4; Potency, µM (series often up to 38.3 µM), hits mostly inhibitors; active = well fitted curve in the direction sought with a large enough effect; inconclusive = small, poorly fitted or top-dose-only effect, or another doubt; inactive = no such curve, though single readings can be large; an effect the other way counts as inactive or inconclusive; note: nearly all actives have a fitted effect of over 50% in size
HPGD inh: qHTS Assay for Inhibitors of HPGD (15-Hydroxyprostaglandin Dehydrogenase). purified HPGD, NADH fluorescence kinetic, PGE2 substrate. Potency, µM, actives largely listed as inhibitors. 150,000 compounds, 4.3% hits. AID 894, 2007
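NADH formation kinetics: reaction with 30 uM PGE2 and 1 mM NAD+ (final), 20 nM enzyme, Tris-HCl pH 8 with Tween 20, after 15 min compound preincubation at room temperature. Fluorescence change, last versus first of five reads.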
ALDH1A1 block: qHTS Assay for Inhibitors of Aldehyde Dehydrogenase 1 (ALDH1A1); Purified ALDH1A1, NADH fluorescence, propionaldehyde substrate; Potency, µM (titrated, usually from 75.3 µM), usual class: inhibitors; 220,000 compounds, 7.3% hits; AID 1030, 2008
Target sequence (P00352 whole entry, looked up): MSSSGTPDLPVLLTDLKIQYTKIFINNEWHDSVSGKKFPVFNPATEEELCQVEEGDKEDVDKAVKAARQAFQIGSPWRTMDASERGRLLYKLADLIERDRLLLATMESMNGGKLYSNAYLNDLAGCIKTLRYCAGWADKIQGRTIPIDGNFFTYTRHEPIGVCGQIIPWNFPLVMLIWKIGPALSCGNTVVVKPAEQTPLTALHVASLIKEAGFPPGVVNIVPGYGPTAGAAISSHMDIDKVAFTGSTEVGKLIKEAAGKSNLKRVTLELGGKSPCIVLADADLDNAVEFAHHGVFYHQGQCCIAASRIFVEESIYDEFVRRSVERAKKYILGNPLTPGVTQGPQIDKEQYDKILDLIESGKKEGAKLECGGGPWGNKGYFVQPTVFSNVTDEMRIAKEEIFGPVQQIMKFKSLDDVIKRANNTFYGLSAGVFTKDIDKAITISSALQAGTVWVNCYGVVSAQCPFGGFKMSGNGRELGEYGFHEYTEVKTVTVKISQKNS
IMPase Li inh: qHTS Assay for Identifying the Cell-Membrane Permeable IMPase Inhibitors: Potentiation with Lithium. CHO-M1 cells, IP1 TR-FRET (IP-One), carbachol + lithium. 210,000 compounds, 0.35% hits. AID 1457, 2008. Potency, µM (doses to about 59.4 µM), hits mostly inhibitors; active = well fitted curve in the direction sought with a large enough effect; inconclusive = small, poorly fitted or top-dose-only effect, or another doubt; inactive = no such curve, though single readings can be large; an effect the other way counts as inactive or inconclusive;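 note: IP1 builds up when IMPase is blocked and the TR-FRET signal falls; nearly all actives have a fitted effect of over 50% in size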
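Concentration–response in CHO-M1 cells, lithium-potentiated; 30 min at 37C. IP1 detected by competitive TR-FRET after 10 min lysis at RT. Hill-fitted AC50.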
Numbers stand for hits; 0 = inactive; ? = inconclusive; - = not tested or not shown; [ ] = another dose, or the depositor's remark. Unless noted, calls come from the whole dose curve; as a rule, active = well fitted inhibition curve with a large enough effect (not every such curve was filed as active); inconclusive = small, poorly fitted or top-dose-only effect, or another doubt; inactive = no such curve, though single readings can be large or run the other way.

SMILES	IMPase cell inh	PNC assembly inh	NPSR antag	HPGD inh	ALDH1A1 block	IMPase Li inh
CN(C)S(=O)(=O)c1ccc(C(=O)N2CCN=C2SCc2ccccc2)cc1	-	-	0	-	?	0
CCOc1c(OC(C)=O)ccc(/C=C2\N=C(SCC)SC2=O)c1[N+](=O)[O-]	0	0	0	10µM	?	0
CSc1ncc(Cl)c(C(=O)C(C#N)c2nc3c(C)cc(C)cc3c(=O)[nH]2)n1 (stereo not given)	0	-95	0	25µM	0	0
CC(O)c1nc2ccccc2n1C/C=C/c1ccccc1 (stereo not given)	0	?	0	0	0	0
O=C(COC(=O)c1ccccc1Br)Nc1ccccc1F	-	-	0	-	?	0
Nc1ccc(-c2ccc(Nc3cc(S(=O)(=O)O)c(N)c4c3C(=O)c3ccccc3C4=O)cc2)c(S(=O)(=O)O)c1	-	-	-	0	0[13.5 µM]	0
Cc1cccc(/C(N)=N/OC(=O)N2c3ccccc3Sc3ccccc32)c1	0	0	0	17.8µM	0	0
CCCc1cc(-c2n[nH]c(=S)n2CC(C)C)cs1	-	0	0	?	11.2µM	0
O=C1c2c(O)cc(O)cc2O[C@H](c2ccc(O)c(O)c2)[C@H]1O	-	-	0	-	-	-
Cc1cc(C(=O)OCC(=O)N2CCOCC2)ccc1[N+](=O)[O-]	-	-	0	-	0	0
Cc1ccc(NC(=O)CC2SC3=NCCCN3C2=O)c(C)c1 (stereo not given)	0	0	0	0	1µM	0
COc1cc([C@H]2Oc3cc([C@H]4Oc5cc(O)cc(O)c5C(=O)[C@@H]4O)ccc3O[C@@H]2CO)ccc1O	-	-	-	0	14µM	0
CC(NC(=O)COC(=O)/C=C/c1ccc(Cl)cc1)c1ccccc1 (stereo not given)	-	-	0	-	0	0
COc1cc(C=C2C(=O)OC(c3ccccc3)OC2=O)cc(Br)c1O (stereo not given)	-	-	0	-	0	0
NC(=S)N/N=C/c1c(O)ccc2ccccc12	-	-	0	-	-	-
C=C(C)CNC(=S)Nc1nc2c(cc1C(=O)OCC)CCCC2	-	0	0	0	1µM	0
Cc1ccc2ncccc2c1NS(=O)(=O)c1ccccc1	0	0	0	0	31.6µM	0
CC(C)CN1CCC2(CC1)CCN(C(=O)c1cccc(F)c1)CC2	-	-	-	0	0	0
C/C(=N\N=C(/N)SC1CC(=O)N(c2cccc(Cl)c2)C1=O)c1cccs1 (stereo not given)	0	0	0	0	0	0
CCOC(=O)N/N=C/c1cn(Cc2ccc(Cl)cc2)c2ccccc12	-	-104.8	0	0	0	0
CCOc1ccc(OCC)c(NC(=O)CN(C)S(=O)(=O)c2ccc3nc(C)sc3c2)c1	-	0	0	0	0	0
CCC1CO/C(=C(\C(Cl)=C(Cl)Cl)[N+](=O)[O-])N1 (stereo not given)	-	-	0	-	0	0
c1ccc2sc(SSc3nc4ccccc4s3)nc2c1	-	-	-	10µM	0.25µM	0
CC1CCN(S(=O)(=O)c2ccc(C(=O)Nc3sccc3C(N)=O)cc2)CC1	0	0	6.31µM	?	?	0
CCN1C(=S)SC(=O)C1=C1C=C(C)N(CCOC)C(C)=C1	0	0	?	0	6.3µM	0
SMILES	IMPase cell inh	PNC assembly inh	NPSR antag	HPGD inh	ALDH1A1 block	IMPase Li inh
Oc1ccc(NCc2ccccc2OCc2ccccc2)cc1	0	0	0	14µM	5.6µM	0
CCN(CC)S(=O)(=O)N1CCC(C(=O)NCc2ccc3c(c2)OCO3)CC1	-	0	0	0	?	0
O=C1NCCCC1C(=O)N/N=C/c1ccccc1O (stereo not given)	0	0	0	?	0	0
N#CC1=C(N)SC2(CCCCC2)SC1c1ccccc1 (stereo not given)	0	0	0	?	25.1µM	0
Cc1nnc(SCc2ccc(Cl)cc2Cl)[nH]c1=O	0	?	0	15.8µM	0	0
CCOc1ccc2nc(SC3CC(=O)N(c4ccccc4)C3=O)sc2c1 (stereo not given)	0	0	0	0	14µM	0
O=S(=O)(c1ccc(Br)cc1)N1CCn2c(nc3ccccc32)C1	0	0	0	0	0	0
COc1cccc(C2/C(=C(\O)c3ccc4c(c3)OCO4)C(=O)C(=O)N2CCN(C)C)c1OC (stereo not given)	0	0	0	0	22.4µM	0
C=CCN1C(=O)N/C(=C/c2ccc(N3CCOCC3)o2)C1=O	-	0	0	0	?	0
COc1ccc(OCc2cc(-c3ccc(Cl)cc3)no2)cc1	-	-	0	-	0	0
O=C(c1cccc(F)c1)N1CCc2ccccc21	0	?	0	0	0	0
Cc1ccccc1C(=O)NC(=S)Nc1ccc(Cc2ccncc2)cc1	-	0	0	0	?	0
CN1CCN(S(=O)(=O)c2ccc(NC(=O)COc3ccccc3)cc2)CC1	-	-	0	-	0	0
COc1ccc(-c2nc(CN3CCN(c4cc(C)nc(C)c4)CC3)c(C)o2)c2ccccc12	-	-	0	-	0	0
Nc1ccc(Br)c2c1C(=O)c1ccccc1C2=O	0	?	0	0	?	0
CC1=NN(c2ccc(Cl)c(C(=O)O)c2)C(=O)/C1=C\c1ccc(-c2ccc(C(=O)O)cc2)o1	-	-	0	-	0	0
O=C1OCCC1Sc1nc2ccccc2c(=O)n1Cc1ccccc1 (stereo not given)	-	-	0	-	?	0
O=C(c1ccccc1Cl)N1CCCC(c2nc3c(nnn3Cc3ccccc3)c(=O)[nH]2)C1 (stereo not given)	0	0	0	16µM	0	0
Oc1cccc(/C=N/Nc2ncnc3c2ncn3Cc2ccccc2)c1	-	0	0	22µM	0	0
CN1CCc2c(sc3c2c(=O)n(-c2ccccc2)c2nnc(SCc4ccccc4)n32)C1	0	0	0	?	25.1µM	0
CSC1=C(C#N)C(c2ccccc2)C(C(C)=O)=C(C)N1 (stereo not given)	-	-	0	-	0	0
CCOC(=O)N1CCN(C(=O)COc2cc(C)c(Cl)c(C)c2)CC1	-	-	0	-	0	0
Cc1ccc(N/N=C(\Cc2nc3ccccc3[nH]2)c2ccccc2)cc1	0	0	0	?	10µM	0
Cc1ccc(C2=NN(Cc3nnc(-c4ccccc4)o3)C(=O)SC2)cc1	-	0	0	11µM	0	0
CCOC(=O)C1=C(C)NC(=S)NC1/C=C/c1ccccc1 (stereo not given)	0	-100.0	0	0	0	0

Screening results from PubChem BioAssay.
